# Screening results (PubChem)
# An excerpt weighted towards active compounds, which were near 8.1% of everything screened.
# ELG1 DNA repair: inhibitors of ELG1-dependent DNA repair in HEK293T cells; hit rate 2.3% among 330,000; AID 504467; HEK293T ELG1-luciferase reporter, luminescence, 16 h; DNA damage induced by 5-fluorouridine; Potency, µM (doses to about 46.1 µM), actives largely listed as inhibitors; further: nearly all actives have a fitted effect of over 55% in size
#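 5-Fluorouridine DNA damage + compound/DMSO, 2,000 cells/well, 16 h, 37 °C/5% CO2. ONE-Glo, 30 min RT, luminescence. Readout = decrease in reporter signal.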
# SW480 rerep: induces DNA re-replication in SW480 colon adenocarcinoma cells | SW480 DNA re-replication, Hoechst DNA content imaging, 48 h | Potency, µM (doses to about 46.1 µM), actives largely listed as activators | hit rate 1.8% among 340,000 | AID 624297; further: nearly all actives have a fitted effect of over 55% in size
#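 Image-based DNA-content assay: after two days of treatment, nuclei were labelled with the DNA dye Hoechst and imaged, and hits were compounds raising the count of nuclei showing high fluorescence intensity.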
# KB-V1 MDR tox: kills drug-selected multidrug resistant KB-V1 cells. KB-V1 MDR cells viability, CellTiter-Glo, 72 h. Potency, µM (series often up to 46.1 µM), usual class: cytotoxic. hit rate 3.4% among 400,000; further: nearly all actives have a fitted effect of over 60% in size
#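 Following 72 h at 37 degrees C with compound, KB-V1 cell viability was read by CellTiter-Glo luminescence, medium being phenol-red-free DMEM plus 10% FBS; concentration-response parameters came from normalized, curve-fitted qHTS data.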
# MCF10A rereplic: induces DNA re-replication in MCF 10a normal breast cells; MCF 10A DNA re-replication, Hoechst nuclear intensity, 48 h; Potency, µM (highest dose often 46.1 µM), usual class: activators; hit rate 2.9% among 350,000; AID 624296; further: nearly all actives have a fitted effect of over 50% in size
# KB-3-1 tox: KB-3-1 parental cell cytotoxicity; KB-3-1 viability, CellTiter-Glo ATP luminescence, 72 h; Potency, µM (series often up to 46.1 µM), most hits filed as cytotoxic; hit rate 1.4% among 400,000; AID 1347075; further: nearly all actives have a fitted effect of over 60% in size
#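 Using CellTiter-Glo luminescence, growth of non-resistant KB-3-1 adenocarcinoma cells is assessed 72 h after pin-tool compound addition at 37 °C. Normalized responses across the concentration series yield fitted curves.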
# Hits are given with their value; – = inactive; ? = inconclusive; · = no result shown; [ ] = dose if it differs, or a comment. The call rests on the fitted dose curve; in most records, active means well fitted curve in the direction sought with a large enough effect; inconclusive means small, poorly fitted or top-dose-only effect, or another doubt; inactive means no such curve, though single readings can be large; an effect the other way counts as inactive or inconclusive.
SMILES,ELG1 DNA repair,SW480 rerep,KB-V1 MDR tox,MCF10A rereplic,KB-3-1 tox
CN1[C@@H](Cc2ccccc2)COc2cc(N3CCSCC3)ccc2S1(=O)=O,·,·,–,·,?
CCc1ccc(C(C)NC(=S)NCc2ccc(F)cc2)cc1 (stereo not given),–,?,–,25.9µM,?
O=C(COC(=O)CN1C(=O)C2CCCCC2C1=O)Nc1cc(F)ccc1F (stereo not given),–,–,–,–,–
CC(C)N1C(=O)C(Cc2nc3ccccc3c(=O)n2-c2ccccc2)c2ccccc21 (stereo not given),–,–,–,–,–
Cc1nc2ccn(Cc3cccnc3)c(=O)c2cc1C(=O)N1CCN(c2ccc(F)cc2)CC1,·,·,–,·,–
COc1ccc(NC(=O)/C(Cl)=C(/Cl)S(=O)(=O)Cc2ccccc2)cn1,18µM,?,?,?,?
O=c1[nH]c(/C=C/c2ccc(OC(F)F)cc2)nc2c1cnn2-c1ccccc1,?,9.2µM,–,14.6µM,–
COC(=O)c1ccccc1S(=O)(=O)N1CCC(C(=O)N(C)CCOc2ccccc2)CC1,–,–,–,–,–
Cc1cccc(Nc2nc(N)nc(CN3CCN(c4ccccc4F)CC3)n2)c1,·,?,2.3µM,?,–
Cc1cc(N2CCN(C)CC2)nc2ccc(NC(=O)c3ccc(Br)o3)cc12,–,–,?,–,?
COc1ccc(CCNCC(=O)Nc2ccc(OC(F)(F)F)cc2)cc1OC,–,–,–,23.1µM,–
COC(=O)C1=C(C)N(Cc2ccccc2)C(=NCc2cccc(C(F)(F)F)c2)N[C@H]1c1cccc(C(F)(F)F)c1,18µM,–[9.22 µM],?,3.7µM,?
CCOc1ccc(-c2nonc2NC(=O)COc2ccccc2)cc1,·,·,–,·,–
COc1cccc(/C=N/NC(=O)CN(C)S(=O)(=O)c2ccccc2)c1OC,?,–,?,–,?
CC(=O)OC1CCC2C3CCc4cc(O)ccc4C3CCC12C (stereo not given),·,?,18.4µM,?,–
Cc1cc(F)ccc1NC(=O)Cn1cc(S(=O)(=O)NC(C)C)c(S(=O)(=O)NC(C)C)c1,·,·,–,·,–
CCOC(=O)N1CCN(C(=S)Nc2cccc(C)c2)CC1,–,–,18µM,–,–
O=C(CSc1nc(Nc2ccccc2)nc(N2CCOCC2)n1)Nc1ccccc1Cl,?,?,15µM,?,–
O=[N+]([O-])c1ccc(S(=O)(=O)CC2CSc3nc4ccccc4n32)cc1 (stereo not given),–,?,2.59µM,–,1.84µM
COc1cc2c(cc1OC)CN(C(=O)COc1ccc(C)c(C)c1)CC2,18µM,–,–,–,–
COC(=O)c1cccc(/C=N/NC(N)=S)c1O,–,?,14.6µM,–,?
CCCN(C(=O)c1nn(-c2ccc(OC)cc2)c(=O)c2c1c1ccccc1n2C)c1ccc(CC)cc1,·,·,–,·,–
O=C(Nc1cccn(Cc2c(Cl)cccc2Cl)c1=O)c1ccccc1Cl,–,–,5.8µM,–,?
COc1ccc(CCNC(=O)CCCn2c(=O)c3cccn3c3cccnc32)c(OC)c1,?,–,–,–,–
Cc1ccc(Cn2cc(SCC(=O)Nc3nccs3)c3ccccc32)cc1,?,–,–,–,–
SMILES,ELG1 DNA repair,SW480 rerep,KB-V1 MDR tox,MCF10A rereplic,KB-3-1 tox
Cc1ccc2cc(C#N)c(NCCNC(=O)C3CCC3)nc2c1C,?,?,14.6µM,?,?
COc1ccc(C(=O)NCC(c2ccc(N(C)C)cc2)N2CCc3ccccc32)cc1OC (stereo not given),·,·,–,·,–
CC1CCN(c2ccc([N+](=O)[O-])cc2C(=O)O)CC1,–,–,–,–,–
Cc1nc2ccccn2c1C(=O)CSc1ccc(Cl)cc1Cl,–,–,?,–,–
Cc1cccc(-c2nsc(SCC(=O)NCc3ccc4c(c3)OCO4)n2)c1,–,–,–,–,–
COc1ccc2[nH]c(=O)c(CNC3CCCCC3)cc2c1,–,–[9.22 µM],–,–,–
O=C1C=C(c2ccccc2Oc2ccccc2)C[C@@H](c2ccc3c(c2)OCO3)C1,6.5µM,–[9.22 µM],–,–,–
O=C(Nc1cc(C(=O)N2CCCC2)ccc1N1CCCC1)c1ccccc1F,?,–,3.7µM,–,–
CCc1ccc(NC(=O)c2sc3nc(C)c(C(=O)Nc4ccc(C)cc4C)c(-c4ccco4)c3c2N)cc1,·,·,–,·,–
O=C1NCC(=O)N2C(c3ccccc3)c3[nH]c4ccccc4c3C[C@@H]12 (stereo not given in full),?,–,–,–,–
CCc1nnc(NC(=O)CSc2nc(-c3ccc(F)cc3)cc(-c3ccccc3)c2C#N)s1,–,–,–,11.6µM,–
CCc1ccc(-c2cc(C)no2)cc1S(=O)(=O)N1CCN(c2ccc(OC)cc2)CC1,–,–,?,–,?
CCOC(=O)C1CCN(c2nc3c(S(=O)(=O)c4ccccc4)nnn3c3ccsc23)CC1,·,·,–,·,–
CCCCCCCCCCN(CCCCCCCCCC)c1ccccc1,·,·,–,·,–
COc1cc(/C=N/O)cc(Br)c1OCC(=O)NCc1ccccc1,–,–,16µM,–,–
COc1ccc(CCNC(=S)Nc2ccccc2C)cc1,–,–,–,–,–
CCOc1cc(C2Nc3ccccc3C(=O)N2Cc2ccco2)ccc1O (stereo not given),·,·,–,·,–
COCCNC(=O)C1CCCN(C(=O)c2csc3ccccc23)CC1 (stereo not given),·,·,–,·,–
CC1(C(=O)NCc2ccccc2)CN(S(C)(=O)=O)CC(=O)N1C1CC1 (stereo not given),·,·,–,·,–
COc1ccccc1Cn1c(CCCO)nc2ccccc21,–,–,?,–,–
Cc1c(C)n(CC(O)CN2CCCCCC2)c2ccccc12 (stereo not given),–,–,–,–,–
COc1ccc(-c2cc(C(=O)N(C)Cc3ccccc3F)c3ccccc3n2)cc1OC,–,–,16µM,?,–
O=C(Nc1ccc(OC(=O)c2ccco2)cc1)c1ccco1,–,–,–,–[0.0737 µM],–
Cn1c2c(c(=O)n(C)c1=O)C(C(F)(F)F)(C(F)(F)F)N=C(CCC1CCCCC1)N2,?,–,?,?,23µM
CC1=CC2=NC(=O)/C(=C\c3cccn3CCOc3ccc(C)c(C)c3)C(=N)N2O1,18µM,–,–,–,–
SMILES,ELG1 DNA repair,SW480 rerep,KB-V1 MDR tox,MCF10A rereplic,KB-3-1 tox
COc1ccc(Cl)cc1-c1cc(C(=O)NCc2cccs2)[nH]n1,·,·,–,·,–
CCc1ccc(NC(=O)CSC2=Nc3ccccc3C3=NC(CC(=O)NCc4cccs4)C(=O)N23)cc1 (stereo not given),·,·,?,·,–
CN(C)c1ccc(C=c2c3cc([N+](=O)[O-])ccc3n3c2cc(-c2ccccc2)[n+]3C)cc1,·,–,–,?,5.2µM
CCN(CC(=O)Nc1ccc2c(c1)OCCO2)C(=O)/C=C/c1cc(Br)ccc1OC,·,·,–,·,–
CCN1C(N(C)C)=NC[C@@H]1Cc1ccccc1,–,–[9.22 µM],?,–,–
COc1ccc(C(C)(C)C)cc1NC(=O)Nc1ccc2c(c1)OCO2,?,?,23.1µM,?,–
CCOc1cc(C=C(C(=O)OC)C(=O)OC)ccc1OCc1ccc([N+](=O)[O-])cc1,20.6µM,14.6µM,?,0.651µM,18.4µM
Cc1cc2[nH]c3ccccc3c2c(C)n1,–,–,16µM,?,?
CC(C)(C)N(NC(=O)Nc1ccc(F)cc1)C(=O)c1ccccc1,–,–,–,–,–
